Among the data in PubChem BioAssay AID618 (Sanford-Burnham Center for Chemical Genomics, 2007) are outcome values, retold here.

Among all 87,000 compounds or so, about 540 (0.62%) were called active. The rule behind the calls is not given here. Many of the other results were omitted from the sample, so actives are more common in it than they were. Results with a measured potency or affinity are listed apart.

The nature of this assay: MT1-MMP gene expression reporter suppression – cell-based, luciferase reporter, luminescence (AID 618).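 Note: actives suppress MT1-MMP promoter-driven transcription so potencies describe inhibitors.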 The settings on record: MT1-MMP promoter luciferase reporter cells. In general terms: In a reporter assay the amount or activity of a reporter protein is the signal.
On to `CCN(C(=O)CN1CCN(c2ccccc2OC)CC1)c1c(N)n(Cc2ccccc2)c(=O)[nH]c1=O`, for which the call was inactive. For `O=C(CSc1ccccc1)Nc1ccncc1` the value was “inactive”; for `O=C(NC1CCN(Cc2ccccc2)CC1)C1CCN(S(=O)(=O)c2cccc3cccnc23)CC1`, “inactive”; for `O=C1[C@@H]2C(c3ccccc3Cl)=NO[C@@H]2C(=O)N1Cc1ccccc1`, “inactive”.

`CC(C)(C)C(=O)NC1CCN(S(C)(=O)=O)CC1`: the call was inactive. As to `COc1ccc(C2=Nn3c(nnc3-c3ccccc3)SC2)cc1OC`, the call was inactive. The result for `CC(C)(C)C(=O)/C(=C\c1ccc([N+](=O)[O-])cc1)n1cncn1` reads “active”; that for `CC(C)CC(=O)Nc1cc2nn(-c3ccccc3)nc2cc1Cl`, “inactive”; that for `CCOC(=O)C1CCN(C(=O)CN(c2cccc(C(F)(F)F)c2)S(C)(=O)=O)CC1`, “inactive”. The result for `O=C(NCc1ccc2c(c1)OCO2)c1ccccn1` reads “inactive”; that for `CCOC(=O)c1c(C)[nH]c(C(=O)Nc2ccc3c(c2)OCO3)c1C`, “inactive”. Regarding `CCc1nnc(NC(=O)CSc2nc3c(cc2C#N)CCC3)s1`, the outcome was inactive.

With `COc1ccc(-c2cn3cc(C)ccc3n2)cc1OC`, the call was inactive.

For `COC(=O)[C@H](C)NC(=O)Nc1ccccc1F`, the compound was classed as inactive. The result for `O=C(NCCOc1nc(N2CCOCC2)nc(N2CCOCC2)n1)Nc1ccc(Cl)cc1` reads “inactive”; that for `Cc1nc2c(ccc3nc(NC(=O)c4ccc5c(c4)OCCO5)sc32)s1`, “active”; that for `O=C(Cc1cccs1)NCc1cccs1`, “inactive”. The result for `CC1=C(C(=O)OC(C)C)C(c2cccc(F)c2)N2C(=O)C(C)SC2=N1` (stereo not drawn) reads “inactive”; that for `COCCNC(=O)C(c1cccs1)N(CCc1ccccc1)C(=O)Cn1nnc2ccccc21` (stereo not drawn), “inactive”. For `C=CCNc1sc(C(=O)c2ccc(Br)s2)c(N)c1C#N` the value was “inactive”; for `O=C(c1ccccc1F)N1CCN(c2cccc(C(F)(F)F)c2)CC1`, “inactive”. For `COc1ccc(N/N=C(\C=N\O)C(=O)c2ccc(OC)cc2)cc1`, the outcome was active.

For `COc1ccc(C(=O)C(CN2CCOCC2)c2ccccc2)cc1` (stereo not drawn), the result was inactive. For the compound `O=C(NCCCc1ccccc1)c1cnc2n(c1=O)CCS2`, the outcome was inactive. For the compound `Cc1ccc(Cl)cc1NC(=O)CCC(=O)Nc1cc(Cl)ccc1C`, the call was inactive. The result for `Brc1ccc(OCc2nc(-c3ccccn3)n[nH]2)cc1` reads “inactive”. For `COc1cccc(CNc2ccc(F)c(Cl)c2)c1OC` the value was “inactive”; for `COc1ccc(CNC(=O)CCCCCn2c(SCC#N)nc3cc4c(cc3c2=O)OCO4)cc1`, “inactive”. The result for `Oc1ccc(/C=C/c2cc(O)cc(O)c2)cc1` reads “active”; that for `Cc1ccc(Nc2cc(C)nn2-c2nc(C)cc(=O)[nH]2)cc1`, “active”.

`Cc1ccc(-c2nnc(-c3ccc(Br)cc3)o2)o1`: the compound was classed as inactive. With `Cc1ccc(C2CC(c3ccco3)n3nc(N)nc3N2)cc1` (stereo not drawn), the result was inactive. Take `O=C(Nc1ncc(Cc2ccccc2)s1)C1COc2ccccc2O1` (stereo not drawn): the compound was classed as inactive. For `CN(C(=O)c1ccco1)c1nc(CC(=O)Nc2ccccc2)cs1` the value was “inactive”; for `O=C(Nc1ccc(F)cc1)c1ccccc1`, “inactive”; for `CCc1nc(OCC(=O)c2ccccc2)c(C#N)c2c1COC(C)(C)C2`, “inactive”. For `O=C(CCN1C(=O)c2ccccc2C1=O)Nc1ccccn1` the value was “inactive”; for `CCOC(=O)CSc1nc(-c2ccccc2)cc(C(F)(F)F)n1`, “inactive”.

With `CC(C)(C)c1ccc(C(=O)Nc2cnccn2)cc1`, the result was active. The result for `Cc1ccc(NC(=O)CS(=O)CC(=O)NCC2OCCc3ccccc32)c(C)c1` (stereo not drawn) reads “inactive”. For `Cc1ccc(Cn2c(NCCc3ccccc3)nc3c2c(=O)n(C)c(=O)n3C)cc1` the value was “inactive”; for `Nc1nc(-c2ccccc2)cs1`, “inactive”; for `COc1ccc(-c2nnc3n2N=C(c2ccccc2)CS3)cc1OC`, “inactive”. The result for `O=C(N1CCOCC1)n1nnc2ccccc21` reads “inactive”; that for `Cc1ccc2c(c1)c(=O)c1c3n2CCN(C(=O)CCl)C3CC1` (stereo not drawn), “active”. In the case of `COC(=O)N1[C@H](C)C=C[C@]1(Cc1ccccc1)C(=O)O`, the result was active. For `COCC(C)n1c(C)cc(C(=O)CSc2ccc(NC(C)=O)cc2)c1C` (stereo not drawn) the value was “inactive”; for `CN=c1scc(C)n1/N=C/c1ccc(O)cc1`, “inactive”. For `NC(=O)CSc1nnnn1-c1ccc2c(c1)OCCO2` the value was “inactive”; for `CS(=O)(=O)Nc1ccc(C(=O)Nc2ccc3c(c2)OCCO3)cc1`, “inactive”; for `O=C(NCCCN1CCCC1=O)c1cc(=O)c2ccccc2o1`, “inactive”. For `Cc1cc(C(=O)COC(=O)C2COc3ccccc3O2)c(C)n1CC1CCCO1` (stereo not drawn) the value was “inactive”. As for `O=c1[nH]c(=O)n([C@H]2C[C@H](O)[C@@H](CO)O2)cc1C(F)(F)F`, the outcome was inactive. The result for `CCOc1cc(OCC)cc(C(=O)O)c1` reads “inactive”; that for `COC(=O)c1ccc(C(=O)OC)c(NC(=O)CCC(=O)O)c1`, “inactive”; that for `COc1ccc2c(c1)Cc1sc(NC(=O)c3ccco3)nc1-2`, “inactive”. Regarding `Cc1ccc(C(=O)CC(=O)c2cc(Cl)ccc2O)cc1`, the call was inactive. For `COC(=O)c1sc(NC(=O)c2ccoc2C)nc1C` the value was “inactive”; for `COc1ccc(NS(=O)(=O)Cc2ccccc2Cl)cn1`, “inactive”; for `O=C(/C=N/O)Nc1ccccc1C(=O)O`, “inactive”. For `CCOCCCNC(=O)c1ccc(OC)cc1` the value was “inactive”. The result for `Cc1nn(C)c(C)c1CN(C)C(=O)c1cc2n(n1)C(C(F)(F)F)CC(c1cccs1)N2` (stereo not drawn) reads “inactive”; that for `c1ccc(COc2ccc(OCCn3cncn3)cc2)cc1`, “inactive”; that for `COc1ccc(-c2cc(C(F)(F)F)n3nc(C(=O)N4CCCCC4)cc3n2)cc1OC`, “inactive”. `COC(=O)c1ccc(C(NC(=O)OCc2ccccc2)/C(F)=C/[C@@H](C)C(=O)NCc2ccc(OC)c(OC)c2)cc1` (stereo partly drawn): the call was inactive. Consider `Nc1ccc(Br)c2c1C(=O)c1ccccc1C2=O`, for which the outcome was inactive. As for `O=C1c2ccccc2-c2nccnc21`, the result was inactive.

In the case of `CCOC(=O)c1[nH]c(C)c(C(=O)Nc2ccc(C)cc2C)c1C`, the call was inactive. The result for `Cc1cc(C)c(C)c(OCC(=O)NCC2CCCO2)c1` (stereo not drawn) reads “inactive”. The result for `Cc1cc(N2CCCCC2)n2ncc(-c3ccccc3)c2n1` reads “inactive”; that for `CN1CCN(CCCN2c3ccccc3Sc3ccc(Cl)cc32)CC1`, “inactive”.

Regarding `CCOP(=O)(c1ccccc1Cl)C1(O)CCCCC1` (stereo not drawn), the compound was called inactive. For `COc1cccc(-c2cc(C(F)(F)F)n3nc(N)nc3n2)c1` the value was “inactive”; for `O=C1CC(c2ccc(S(=O)(=O)N3CCCCC3)cc2)CN1` (stereo not drawn), “inactive”. In the case of `COc1ccc(C(=O)N2CCN(C(=O)c3cc(OC)c(OC)c(OC)c3)CC2)cc1`, the compound was called inactive. Regarding `O=c1c2ccccc2cnn1-c1ccc(Br)cc1`, the compound was called inactive. For `Cc1nnc(Sc2nc(Sc3nnc(C)s3)nc(N3CCN(C)CC3)n2)s1` the value was “active”; for `COc1cccc(C(=O)Cn2c(NCCO)nc3ccccc32)c1`, “inactive”; for `COCCn1c(C)cc(C2=NNC(=Nc3ccc(OC)cc3)SC2)c1C`, “inactive”. For the compound `O=C(c1ccc(S(=O)(=O)Nc2ccccc2)cc1)N1CCOCC1`, the outcome was inactive.

In the case of `COc1cc2c(cc1NC(=O)CN1C(=O)NC3(CCc4ccccc43)C1=O)oc1ccccc12` (stereo not drawn), the compound was classed as inactive. For `CC1=C(C(=O)OCc2ccccc2)C(c2ccco2)C2=C(CC(C)(C)CC2=O)N1` (stereo not drawn), the compound was classed as inactive. Take `CCn1c(=O)cc(SCC(=O)Nc2ccccc2N2CCN(C)CC2)c2ccccc21`: the result was inactive. The result for `O=C(CSc1nnc(-c2ccncc2)n1Cc1ccco1)N1c2ccccc2Sc2ccc(Cl)cc21` reads “inactive”; that for `c1cc(-c2nc3cc(Cc4ccc5oc(-c6ccncc6)nc5c4)ccc3o2)ccn1`, “inactive”; that for `COc1ccc(-c2cc3nc4c(c(=O)n3[nH]2)CCC4)cc1`, “inactive”.

`COCCCN1C(=O)C(=O)/C(=C(/O)c2ccc(OC(C)C)cc2)C1c1cccnc1` (stereo not drawn): the outcome was inactive. The result for `COc1cccc(CNC(=O)c2cc3ccccn3n2)c1` reads “inactive”. The result for `CC(C)(C)C1CCc2c(sc(NC(=O)CSc3ncn[nH]3)c2C#N)C1` (stereo not drawn) reads “inactive”; that for `CCOC(=O)N1CCN(C(=O)c2ccccc2Oc2ccccc2)CC1`, “inactive”. Consider `Cc1ccc(S(=O)(=O)n2nc(-c3ccc(Cl)cc3)nc2NCc2ccco2)cc1`, for which the compound was called inactive.

Regarding `CC1(C)CC(=O)C(C2C3=C(CC(C)(C)CC3=O)Oc3ccccc32)=C(O)C1` (stereo not drawn), the compound was classed as inactive. For `COC(=O)[C@@H]1C[C@@]2(O)[C@H](O)[C@H](O)[C@H](O)C[C@H]2N1Cc1c(F)cccc1Cl` the value was “inactive”; for `Cc1ccc(C(=O)Nc2nc3ccccc3s2)s1`, “inactive”. For `CCOC(=O)N1CCN(CCC(=O)Nc2ccccc2OC)CC1` the value was “inactive”; for `O=C(CCS(=O)(=O)c1cccs1)N1CCCC1`, “inactive”; for `COc1ccc(NC(=O)CSc2nnc(-c3cccnc3)o2)cc1`, “inactive”. Consider `Cc1cc(C)n2nc(S(=O)(=O)NC3CCCCC3)nc2n1`, for which the compound was classed as inactive. For `c1cnc(-c2nnc3n2CCCCC3)cn1` the value was “inactive”. For `O=C(c1cc(-c2ccc(F)cc2)on1)N1CCCC1` the value was “inactive”. For `COc1ccc(S(=O)(=O)N[C@@H](Cc2ccccc2)C(=O)N2CC[C@@]3(O)CCCC[C@H]3C2)cc1` the value was “inactive”.

Take `CCN(CCNC(=O)C1CCN(c2nnc(-n3cccc3)s2)CC1)c1ccccc1`: the result was inactive.

Take `c1ccc2nc(-c3nc4ccccc4o3)ccc2c1`: the call was active. For `COc1ccccc1Oc1ccc2c(c1)C(=O)N(c1cccc(O)c1)C2=O` the value was “inactive”; for `CS(=O)(=O)c1ccc2nc(NC(=O)c3cccs3)sc2c1`, “active”. The result for `CN(C)c1cccc(C(=O)n2cc(C(=O)c3cc(F)ccc3O)cn2)c1` reads “inactive”; that for `Nc1nonc1C(=O)NCCNCc1cc(Br)ccc1OCc1ccccc1F`, “active”; that for `CC1=C/C(=N\OS(=O)(=O)c2ccccc2)C=CC1=O`, “inactive”. The result for `O=C1CC(N2CCC(c3nc4ccccc4o3)CC2)C(=O)N1c1ccc(Cl)cc1` (stereo not drawn) reads “inactive”; that for `CCCOc1ccc(-c2nnc(-c3ccco3)o2)cc1`, “inactive”.

Consider `Cc1cc(C)c(S(=O)(=O)N2CCCCC2)c(C)c1-n1ncnn1`, for which the compound was called inactive. As for `O=C(O)c1ccc(COc2ccc(CO)cc2Cl)cc1`, the outcome was inactive. The result for `Cc1ccc(S(=O)(=O)N2CCN(C(=O)N3CCOCC3)C2c2ccc(N(C)C)cc2)cc1` (stereo not drawn) reads “inactive”; that for `CCCCOc1ccc(CN2CCC(O)CC2)cc1`, “inactive”. For `C#CC[N+]1(CC#Cc2ccccc2)CCOCC1` the value was “inactive”; for `CC(C)C(NS(=O)(=O)c1ccc(Br)s1)C(=O)O` (stereo not drawn), “inactive”. For `CCOc1ccc(OCc2ccc(C(=O)N3CCOCC3)cc2)cc1` the value was “inactive”; for `O=C(NCCc1ccccc1)C1CC(c2ccccc2O)=NO1` (stereo not drawn), “inactive”; for `Nc1nc(-c2ccc(Cl)cc2)cn1N`, “inactive”.

Take `CCN(CC)C(=O)N1CCn2c(nc3ccccc32)C1`: the outcome was inactive.

Consider `O=C(Cc1ccccc1)Nc1ccc(NC(=O)c2ccco2)nc1`, for which the result was inactive. The result for `O=C(CCC(=O)c1cccs1)NC(c1ccccc1)c1ccccc1` reads “inactive”. In the case of `CN1/C(=C/C2CC(=O)N(c3cccc4ccccc34)C2=O)C(C)(C)c2ccccc21` (stereo not drawn), the outcome was inactive.
